These results are taken from PubChem BioAssay (EPA / NIEHS).

Inconclusive results are not listed. More than one record can exist for a structure, and the calls need not agree. Calls of active or inactive are those of the source. How the source made its calls: active means hit-call score of the fitted dose curve at least 0.9, where 1 is the maximum; inconclusive means response in the unintended direction; inactive means score below 0.9.

Sequence of zebrafish Thyroid Hormone Receptor beta (TRb), thrb (gene 30607) (Q9PVE4 whole entry, looked up): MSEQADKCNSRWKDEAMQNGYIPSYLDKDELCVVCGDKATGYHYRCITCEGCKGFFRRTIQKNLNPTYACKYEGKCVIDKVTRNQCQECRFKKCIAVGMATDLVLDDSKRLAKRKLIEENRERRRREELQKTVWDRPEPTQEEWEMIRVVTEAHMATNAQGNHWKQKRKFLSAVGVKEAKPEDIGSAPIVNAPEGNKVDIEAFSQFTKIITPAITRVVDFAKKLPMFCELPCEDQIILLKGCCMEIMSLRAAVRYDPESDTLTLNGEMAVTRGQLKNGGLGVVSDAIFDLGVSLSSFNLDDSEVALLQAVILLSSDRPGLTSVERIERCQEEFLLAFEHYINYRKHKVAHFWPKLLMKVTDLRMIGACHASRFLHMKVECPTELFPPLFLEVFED

The target of the assay is zebrafish Thyroid Hormone Receptor beta (TRb), thrb (gene 30607) (UniProt Q9PVE4). As to the kind of experiment: ATG_zfTRb_XSP2: Attagene TRANS-FACTORIAL Multi-Species (XSP1) HepG2 Assay for zebrafish Thyroid Hormone Receptor beta (TRb) (AID 2283836).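 On AC50: potency for induction of reporter signal above DMSO so agonist direction.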 The protocol:
ATG_XSP2_multi-species_TRANS is a cell-based, multiplexed assay created by modifying the existing Attagene TRANS-FACTORIAL system to include a panel of nuclear receptors from some or all the following species: human (Homo sapiens), mouse (Mus musculus), frog (Xenopus laevis), zebrafish (Danio rerio), chicken (Gallus gallus), and turtle (Chrysemys picta). The ECOTOX-FACTORIAL format uses HepG2, a human liver cell line, with measurements taken at 24 hours after chemical dosing in a 24-well plate. Xsp2 included 3 nM 6-alpha-fluorotestosterone and 1.5 nM norgestrel to stimulate the androgen receptor.ATG_zfTRb_XSP2 is one of 29 assay components measured or calculated from the ATG_XSP2_multi-species_TRANS assay. It is designed to make measurements of mRNA induction, a form of inducible reporter, as detected with fluorescence intensity signals by Reverse transcription polymerase chain reaction (RT-PCR) and Capillary electrophoresis technology.The assay endpoint ATG_zfTRb_XSP2 was analyzed in the positive analysis fitting direction relative to DMSO as the negative control and baseline of activity. Using a type of inducible reporter, measures of mRNA for gain-of-signal activity can be used to understand the reporter gene at the transcription factor-level as they relate to the gene TR. Furthermore, this assay endpoint can be referred to as a primary readout, because this assay has produced multiple assay endpoints where this one serves a reporter gene function. To generalize the intended target to other relatable targets, this assay endpoint is annotated to the nuclear receptor intended target family, where the subfamily is non-steroidal.
Human liver HepG2 cells are transiently transfected with multiple reporter transcription units (MRTUs) in 6-well plates using FuGene 6 reagent (Roche; 3 ml FuGene/1 mg DNA). The MRTU constructs are regulated by a cis-regulating element (promoter). […] A major difference between the CIS and TRANS system is that in CIS activities of endogenous TFs are measured, whereas the TRANS assay evaluates changes in activities of exogenous, chimeric NR-Gal4 proteins. […] At the end of 24 hour incubation, total RNA was isolated using TriZol reagent (Invitrogen). The isolated RNA is then reverse-transcribed using oligo(dT) primer and Mo-MLV reverse transcriptase (Invitrogen) with DNAse I (Ambion) treatment for 30 min. The one-tenth of the produced cDNA was amplified by PCR using Taq DNA polymerase (Invitrogen) and two reporter sequence-specific primers. The PCR products were fluorescently labeled by primer extension with 6-arboxyfluorescein (6-FAM) 5'-labeled reporter sequence-specific primer (2 min at 95 C, 20 s at 68 C and 10 min at 72 C) and these products were digested with 5U of HpaI (New England Biolabs) for 2h at 37 C. The fragments were purified using Qiaquick PCR columns (Qiagen), analyzed on an ABI 3130xL genetic analyzer (Applied Biosystems) with peak positions identified by using a set of X-rhodamine (ROX)-labeled MapMarker1000 molecular weight standards (BioVentures). The raw capillary electrophoresis data was processed using Attagraph software (Attagene).
As for `CCOP(=S)(OCC)Oc1ccc2c(C)c(Cl)c(=O)oc2c1`, the compound was called inactive.
Take `COc1ccc(C(=CC(=O)N2CCOCC2)c2ccc(Cl)cc2)cc1OC`: the compound was classed as inactive.
Take `CCCOCC(=Nc1ccc(Cl)cc1C(F)(F)F)n1ccnc1`: the compound was classed as inactive.
In the case of `C#CC(C)(C)NC(=O)c1cc(Cl)cc(Cl)c1`, the compound was called inactive.
With `CCc1cccc(C)c1N(C(=O)CCl)C(C)COC` (stereo unspecified), the compound was classed as inactive.
What is called AC50 is the concentration giving half of the maximal activity seen. With `Nc1c(Cl)cc([N+](=O)[O-])cc1Cl`, the AC50 is 48.3 µM (active) and the outcome was inactive.
For the compound `C#CCC1=C(C)C(OC(=O)C2C(C=C(C)C)C2(C)C)CC1=O` (stereo unspecified), the call was inactive.
`CCC(=O)Nc1ccc(Cl)c(Cl)c1`: the result was inactive.
Consider `CCC(CC)Nc1c([N+](=O)[O-])cc(C)c(C)c1[N+](=O)[O-]`, for which the compound was called inactive.
On to `CCOP(=O)(NC(C)C)Oc1ccc(SC)c(C)c1` (stereo unspecified), for which the result was inactive.
